Growth data for seven molecules are collected here from PubChem BioAssay (NCI).

This is part of a sample that, as a whole, favours compounds with a hit. Of some 83,000 tested, about 20% had one in any assay.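 Treatment: one concentration, 48 hours, 96-well format. Scoring: percent growth, with anything below 10 considered active.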 Active and inactive are the calls of the source.

Test systems include SK-MEL-2 melanoma; EKVX NSCLC; SN12C renal; UO-31 renal; TK-10 renal; ACHN renal; CAKI-1 renal; A498 renal; CCRF-CEM leukemia; MOLT-4 leukemia; SR leukemia; RPMI-8226 leukemia; OVCAR-8 ovarian; OVCAR-5 ovarian; OVCAR-4 ovarian; SK-OV-3 ovarian; IGROV1 ovarian; OVCAR-3 ovarian; HS 578T breast; NCI/ADR-RES ovarian.
Common to all, as to assay: NCI-60 one-dose screen, 48 h (100 = growth as untreated, 0 = no growth, -100 = all killed)
Common to all, as to conditions: 10 µM unless noted

Turning to `N=C(N)c1ccc(-c2ccc(-c3cc(Cl)cc(Cl)c3)s2)nc1`, the growth is 109% (inactive) with SK-MEL-2 melanoma; 94.5% (inactive) in the assay on EKVX NSCLC; 83% (inactive) with SN12C renal; 90.6% (inactive) in the assay with UO-31 renal; 115% (inactive) in the assay on TK-10 renal; 74.8% (inactive) in the assay on ACHN renal. The growth with CAKI-1 renal is 30.9% (inactive); in the assay with A498 renal, 91.6% (inactive); in the assay on CCRF-CEM leukemia, 21.7% (inactive); with MOLT-4 leukemia it was 2.78% (active); in the assay with SR leukemia, 8.46% (active); with RPMI-8226 leukemia it was 8.67% (active). For the same molecule, the growth in the assay with OVCAR-8 ovarian was -17.5% (active); in the assay with OVCAR-5 ovarian, 93.9% (inactive); with OVCAR-4 ovarian it was 59.1% (inactive); in the assay with SK-OV-3 ovarian it was 84.1% (inactive); in the assay on IGROV1 ovarian, 46.7% (inactive); with OVCAR-3 ovarian, 19.8% (inactive). In addition, the growth with HS 578T breast was 94% (inactive); in the assay on NCI/ADR-RES ovarian, 91.4% (inactive).
As to `CC1(C)CC[C@]23CC[C@]4(C)[C@H](CC[C@@H]5[C@@]6(C)C/C(=C/c7ccncc7)C(=O)C(C)(C)[C@@H]6CC[C@]54C)[C@H]2[C@H]1OC3`, the growth is 80.9% (inactive) with SK-MEL-2 melanoma; 92.3% (inactive) in the assay on EKVX NSCLC; 76.7% (inactive) in the assay on SN12C renal; 57.1% (inactive) in the assay with UO-31 renal; 97% (inactive) with TK-10 renal; 91% (inactive) in the assay with ACHN renal. Besides, the growth in the assay on CAKI-1 renal is 66.4% (inactive); in the assay on A498 renal, -3.63% (active); in the assay with CCRF-CEM leukemia it was 44.3% (inactive); with MOLT-4 leukemia, 50.4% (inactive); in the assay with SR leukemia it was 56.5% (inactive); in the assay on RPMI-8226 leukemia, 50% (inactive). For the same molecule, the growth in the assay with OVCAR-8 ovarian was 75.1% (inactive); in the assay with OVCAR-5 ovarian it was 89.8% (inactive); with OVCAR-4 ovarian it was 92.2% (inactive); in the assay on SK-OV-3 ovarian, 94.7% (inactive); in the assay on IGROV1 ovarian, 80.5% (inactive); with OVCAR-3 ovarian, 84.4% (inactive). Also, the growth was 84.9% (inactive) in the assay on HS 578T breast and 97.8% (inactive) with NCI/ADR-RES ovarian.
For the molecule `Cc1ccc2c(-c3nnc(N)s3)cc(=O)oc2c1C`, the growth was 110% (inactive) with SK-MEL-2 melanoma; 97.3% (inactive) in the assay on EKVX NSCLC; 99.8% (inactive) in the assay on SN12C renal; 80.2% (inactive) in the assay on UO-31 renal; 102% (inactive) in the assay on TK-10 renal; 103% (inactive) in the assay on ACHN renal. Besides, the growth in the assay on CAKI-1 renal was 94.1% (inactive); in the assay with A498 renal, 85.1% (inactive); with CCRF-CEM leukemia, 39.2% (inactive); in the assay with MOLT-4 leukemia it was 102% (inactive); with SR leukemia, 110% (inactive); in the assay on RPMI-8226 leukemia, 91.2% (inactive). Besides, the growth was 96.1% (inactive) with OVCAR-8 ovarian; 114% (inactive) in the assay on OVCAR-5 ovarian; 100% (inactive) with OVCAR-4 ovarian; 109% (inactive) in the assay with SK-OV-3 ovarian; 98.5% (inactive) in the assay with IGROV1 ovarian; 110% (inactive) in the assay with OVCAR-3 ovarian. Besides, the growth is 95.6% (inactive) in the assay with HS 578T breast and 102% (inactive) in the assay on NCI/ADR-RES ovarian.
Regarding `Nc1[nH]n2cc(-c3ccc(F)cc3)nc2c1N=Nc1ccc(S(N)(=O)=O)cc1`, the growth in the assay on SK-MEL-2 melanoma is 70.1% (inactive); with EKVX NSCLC, 108% (inactive); in the assay with SN12C renal, 68.9% (inactive); in the assay with UO-31 renal, 58.3% (inactive); in the assay with TK-10 renal, 83.8% (inactive); with ACHN renal, 52.3% (inactive). The growth with CAKI-1 renal is 47.4% (inactive); in the assay with A498 renal, 40.1% (inactive); in the assay on CCRF-CEM leukemia it was 66.6% (inactive); with MOLT-4 leukemia, 85.8% (inactive); in the assay with SR leukemia, 66.5% (inactive); with RPMI-8226 leukemia it was 73.2% (inactive). Also, the growth with OVCAR-8 ovarian was 79% (inactive); in the assay on OVCAR-5 ovarian it was 90.7% (inactive); in the assay with OVCAR-4 ovarian it was 80.9% (inactive); with SK-OV-3 ovarian, 73.9% (inactive); in the assay on IGROV1 ovarian, 61.9% (inactive); in the assay on OVCAR-3 ovarian, 78.7% (inactive). The growth in the assay on HS 578T breast was 66.8% (inactive); with NCI/ADR-RES ovarian it was 105% (inactive).
As to `Cc1ccc2nc(NC(=O)CSc3nc(-c4ccccc4)c(C#N)c4nnnn34)sc2c1`, the growth in the assay with SK-MEL-2 melanoma was 109% (inactive); in the assay with EKVX NSCLC, 106% (inactive); with SN12C renal it was 111% (inactive); with UO-31 renal it was 80.2% (inactive); in the assay on TK-10 renal it was 141% (inactive); in the assay with ACHN renal it was 106% (inactive). Moreover, the growth was 94.6% (inactive) in the assay with CAKI-1 renal; 109% (inactive) with A498 renal; 106% (inactive) in the assay on CCRF-CEM leukemia; 99.4% (inactive) with MOLT-4 leukemia; 72.8% (inactive) with SR leukemia; 117% (inactive) in the assay with RPMI-8226 leukemia. Besides, the growth was 108% (inactive) in the assay on OVCAR-8 ovarian; 113% (inactive) with OVCAR-5 ovarian; 101% (inactive) in the assay on OVCAR-4 ovarian; 100% (inactive) in the assay on SK-OV-3 ovarian; 102% (inactive) in the assay on IGROV1 ovarian; 122% (inactive) in the assay with OVCAR-3 ovarian. For the same molecule, the growth was 98% (inactive) with HS 578T breast and 106% (inactive) in the assay on NCI/ADR-RES ovarian.
`O=C1/C(=C/c2ccc(F)cc2)CN(C(=O)C(Cl)Cl)C/C1=C\c1ccc(F)cc1`: the growth was -16% (active) with SK-MEL-2 melanoma; -17.9% (active) with EKVX NSCLC; -72.5% (active) in the assay with SN12C renal; -83.4% (active) in the assay on UO-31 renal; -59.8% (active) in the assay on TK-10 renal; -98.3% (active) in the assay on ACHN renal. Moreover, the growth was -55.4% (active) in the assay with CAKI-1 renal; -84.3% (active) in the assay with A498 renal; 2.43% (active) with CCRF-CEM leukemia; -18.2% (active) in the assay with MOLT-4 leukemia; -18.4% (active) with SR leukemia; -31.4% (active) in the assay on RPMI-8226 leukemia. Further, the growth with OVCAR-8 ovarian is -9.41% (active); in the assay with OVCAR-5 ovarian it was -53.8% (active); in the assay with SK-OV-3 ovarian, 23.5% (inactive); in the assay on IGROV1 ovarian, -50.3% (active); in the assay on OVCAR-3 ovarian, -95.1% (active); in the assay with HS 578T breast, 6.3% (active). The growth in the assay on NCI/ADR-RES ovarian was 5.22% (active).
`Cc1nn(-c2cc(NC3CCC(O)CC3)c3c(=O)[nH]c(CCC(F)(F)F)cc3c2)c2c1C(=O)CC(C)(C)C2` (centres undefined): the growth was 60.3% (inactive) with SK-MEL-2 melanoma; 54% (inactive) with EKVX NSCLC; 46.2% (inactive) with SN12C renal; 39% (inactive) with UO-31 renal; 61.7% (inactive) with TK-10 renal; 31.5% (inactive) in the assay on ACHN renal. Also, the growth in the assay with CAKI-1 renal is 47.4% (inactive); in the assay with A498 renal it was 12.4% (inactive); in the assay with CCRF-CEM leukemia, 66.6% (inactive); in the assay with MOLT-4 leukemia, 40.8% (inactive); in the assay on SR leukemia, 25.9% (inactive); with RPMI-8226 leukemia it was 40.7% (inactive). Further, the growth in the assay with OVCAR-8 ovarian is 52.1% (inactive); with OVCAR-5 ovarian, 85.3% (inactive); in the assay on OVCAR-4 ovarian, 66.8% (inactive); in the assay with SK-OV-3 ovarian, 36.3% (inactive); in the assay with IGROV1 ovarian, 55.2% (inactive); with OVCAR-3 ovarian it was 70% (inactive). Further, the values for the growth in the assay on HS 578T breast and with NCI/ADR-RES ovarian were 34.4% (inactive) and 72% (inactive), respectively.
